Out of some 13,000 compounds screened, about 3,200 (25%) showed an effect of 50% or more. This is one part of the list.
Tested on: P. falciparum stage V gametocytes
Design: BacTiter-Glo ATP luminescence viability of purified stage V gametocytes in 384-well plates, per cent inhibition versus DMSO
Details: 48 h, 5 µM; inhibitor

Q: Which “% Inhibition” value does the source give for `C=C[C@H]1CN2CC[C@H]1C[C@H]2[C@H](O)c1cc(/C=C/c2ccc(F)cc2)nc2ccc(OC)cc12` [TCMDC-141366] here?
A: -44.1%

Q: For `Cc1cnc2ccc(NS(=O)(=O)c3ccc4c(Cl)cccc4c3)cc2c1N1CCNCC1` [TCMDC-139558], which “% Inhibition” value is on record?
A: 37.46%

Q: `CC(C)(C)c1ccc(C(=O)NC2CCC(CCN3CCc4ccc(S(C)(=O)=O)cc4CC3)CC2)cc1C(F)(F)F` (stereo not drawn) [TCMDC-141428] was tested. Which “% Inhibition” value did it give?
A: -32.14%

Q: With `Cc1ccc(-n2nc(-c3ccccc3)c3cc(C(=O)NCCN)sc32)cc1` [TCMDC-124776] as the compound, how does the “% Inhibition” value read?
A: 110.1%

Q: For `Oc1ccc(Cl)c2c1C(c1ccccc1)=NCC2` [TCMDC-137522], which “% Inhibition” value is on record?
A: -9.659%

Q: For `CC(=O)Oc1cc(C)ccc1C1CCN(CCCCNC(=O)c2ccc(NC(=O)c3ccc(Cl)cc3)cc2)CC1` [TCMDC-138630], which “% Inhibition” value is on record?
A: -17.17%

Q: Which “% Inhibition” value does the source give for `Cc1ccc(C(=O)Nc2cc(C(F)(F)F)cc(C(F)(F)F)c2)cc1[N+](=O)[O-]` [TCMDC-125645] here?
A: -10.1%

Q: `CCCC(C)NC(=O)c1cnn(-c2ccc(C(C)(C)C)cc2)c1OCc1ccc(Br)cc1` (centres unmarked) [TCMDC-139598] was tested. Which “% Inhibition” value did it give?
A: 11.83%

Q: Which “% Inhibition” value does the source give for `CN(C)CCCNCCS(=O)(=O)c1cccc(Nc2ccc(-c3cccc(N(C)C)c3)cn2)c1` [TCMDC-134369] here?
A: 11.18%

Q: How did the “% Inhibition” value turn out when `COc1ccc(-c2cnc(N)nc2N)cc1Cl` [TCMDC-137297] was run?
A: -3.357%

Q: How did the “% Inhibition” value turn out when `CCC[C@@H]([C@@H](CC(C)C)C(=O)N[C@@H](CCCNc1nccc(C(F)(F)F)n1)C(=O)Nc1nccs1)N(O)C=O` [TCMDC-137458] was run?
A: 53.7%

Q: Which “% Inhibition” value does the source give for `O=C(/C=C/c1ccc(Cl)cc1Cl)N1CCC(CCN2CCC(c3c[nH]c4ccccc34)CC2)CC1` [TCMDC-139711] here?
A: 81.98%

Q: How did the “% Inhibition” value turn out when `N=C(N=C(NCCCCCCNC(=NC(=N)NCc1ccc(Cl)c(Cl)c1)N1CCCCC1)N1CCCCC1)NCc1ccc(Cl)c(Cl)c1` [TCMDC-131816] was run?
A: 118.5%

Q: `COCC(C)n1c(SC(C)C(=O)Nc2cc([N+](=O)[O-])ccc2Cl)nc2ccccc2c1=O` (centres unmarked) [TCMDC-123709] was tested. Which “% Inhibition” value did it give?
A: -35.25%

Q: How did the “% Inhibition” value turn out when `CC(C)(CN)c1nc(-c2ccc(Br)c(O)c2)c(-c2ccncc2)[nH]1` [TCMDC-140680] was run?
A: -59.77%

Q: With `COc1cc2nc(C)nc(Nc3ccc4c(ccn4Cc4ccccc4)c3)c2cc1OC` [TCMDC-131924] as the compound, how does the “% Inhibition” value read?
A: 19.01%

Q: How did the “% Inhibition” value turn out when `COc1ccc(NC(=O)[C@H](Cc2ccccc2)Nc2cc(C)nc(NCCc3ccccc3)n2)cc1` [TCMDC-134774] was run?
A: 119.9%

Q: Which “% Inhibition” value does the source give for `CCN1CCC(N2CCC(C(=O)Nc3cccc(-c4cccc(Cl)c4)c3)CC2)CC1` [TCMDC-124650] here?
A: 24.3%

Q: For `CC[C@H](NC(=O)c1c(CCCN2CCN(c3ccccc3)CC2)c(-c2ccccc2)nc2cc(O)ccc12)c1ccccc1` [TCMDC-139302], which “% Inhibition” value is on record?
A: 9.444%

Q: Which “% Inhibition” value does the source give for `CCNc1cc(C(=O)N[C@@H](Cc2ccccc2)[C@H](O)CNCc2cccc(-n3ccnc3)c2)cc(N2CCCC2=O)c1` [TCMDC-141686] here?
A: 34.28%

Q: How did the “% Inhibition” value turn out when `CNC(=O)/C=C/c1cc(NC(=O)Nc2cc(C)nc3c(F)cccc23)ccc1OC` [TCMDC-140324] was run?
A: -6.922%

Q: `O=C(NC1CCN(Cc2cccc(C(F)(F)F)c2)CC1)c1ccc(-c2cccc(Cl)c2)s1` [TCMDC-134364] was tested. Which “% Inhibition” value did it give?
A: 25.17%

Q: `CCCCC(NCC)c1ccc(OCCOc2ccc(C(CCCC)NCC)cc2)cc1` (centres unmarked) [TCMDC-137612] was tested. Which “% Inhibition” value did it give?
A: 115.6%

Q: `CC(=O)Nc1cccc(C(=O)Nc2cccc(-c3ccc(-c4nc5cccc(C)c5[nH]4)s3)c2)c1` [TCMDC-132144] was tested. Which “% Inhibition” value did it give?
A: 10.52%

Q: How did the “% Inhibition” value turn out when `CCCc1cc(OCCCOc2ccccc2)ccc1OCCCON1C(N)=NC(N)=NC1(C)C` [TCMDC-131328] was run?
A: 103.6%

Q: `Nc1nc(N)c2c(Cc3ccc(Br)cc3)cccc2n1` [TCMDC-137800] was tested. Which “% Inhibition” value did it give?
A: 14.7%

Q: `COc1ccc(C2CC(c3cccs3)=NN2C(=O)CNc2ccccc2F)cc1OC` (stereo not drawn) [TCMDC-123552] was tested. Which “% Inhibition” value did it give?
A: -9.982%

Q: For `CC[C@H]1CN2CC[C@H]1C[C@H]2[C@H](O)c1cc(-c2ccc(OC(F)(F)F)cc2)nc2ccc(OC)cc12` [TCMDC-141214], which “% Inhibition” value is on record?
A: 67.8%

Q: `CC1(C)N=C(N)N=C(N)N1OCCCOc1cc(Cl)c(Cl)cc1Cl` [TCMDC-137301] was tested. Which “% Inhibition” value did it give?
A: -2.55%

Q: With `COc1ccc(CNC(=O)Nc2cc3cc(-c4ccc(CN(C)C)cc4)ccc3n3c(C)nnc23)cc1` [TCMDC-136719] as the compound, how does the “% Inhibition” value read?
A: 118%

Q: With `CN1CCC(NCc2cccc(-c3ccc(S(=O)(=O)NCCN4CCCC4)s3)c2)CC1` [TCMDC-132218] as the compound, how does the “% Inhibition” value read?
A: 98.17%

Q: `NC(=O)c1ccc(C(=O)Nc2cccc(-c3cccc(-c4nc5ccc(C(F)(F)F)cc5[nH]4)c3)c2)cc1` [TCMDC-132191] was tested. Which “% Inhibition” value did it give?
A: 5.838%

Q: For `Cc1ccc(/C=C2/SC(=Nc3ccccc3)NC2=O)c(C)c1` [TCMDC-124428], which “% Inhibition” value is on record?
A: 45.43%

Q: For `CSc1ccc(CN2CCC(NC(=O)c3ccc(-c4ccc(N(C)C)cc4)s3)CC2)cc1` [TCMDC-134342], which “% Inhibition” value is on record?
A: -80.35%

Q: How did the “% Inhibition” value turn out when `CNC(=O)Cc1ccc(C(=O)Nc2cccc(-c3cccc(-c4nc5c(C)cccc5[nH]4)c3)c2)cc1` [TCMDC-137075] was run?
A: -29.46%

Q: `CCCCCCCN(Cc1ccc(OC(C)(C)C(=O)OCC)cc1)C(=O)Nc1ccccc1OC(F)(F)F` [TCMDC-131918] was tested. Which “% Inhibition” value did it give?
A: 45.53%

Q: How did the “% Inhibition” value turn out when `COc1ccc(CN2CCCN(Cc3ccc(C(=O)Nc4ccc(Cl)cc4)cc3)CC2)cc1` [TCMDC-136409] was run?
A: 0.3374%

Q: Which “% Inhibition” value does the source give for `COc1ccccc1-c1csc(C(=O)NCC2CCN(Cc3ccc(C(C)(C)C)cc3)C2)c1` (centres unmarked) [TCMDC-134511] here?
A: -88.72%

Q: For `Cc1cc(C)c(S(=O)(=O)N2CCCCC(c3cccc(C(F)(F)F)c3)=N2)c(C)c1` [TCMDC-134550], which “% Inhibition” value is on record?
A: -57.26%

Q: How did the “% Inhibition” value turn out when `Oc1ccc2ccccc2c1C=NNc1nc(Nc2ccccc2)nc(Nc2ccccc2)n1` [TCMDC-125790] was run?
A: 78.83%

Q: How did the “% Inhibition” value turn out when `N=C1NC(=O)C(=Cc2cn(-c3ccccc3)nc2-c2cccc(S(=O)(=O)N3CCCC3)c2)S1` [TCMDC-123756] was run?
A: 0.418%

Q: For `c1ccc(CN2CCC(NCc3ccccc3-c3ccc(CNC4CCCC4)cc3)CC2)cc1` [TCMDC-140473], which “% Inhibition” value is on record?
A: 106.4%

Q: With `CN(C)CCNCc1cccc(-c2cccc(-c3nc4ccccc4[nH]3)c2)c1` [TCMDC-132680] as the compound, how does the “% Inhibition” value read?
A: 40.55%

Q: `Cn1nccc1C(=O)NCCNCc1cccc(-c2ccc(-c3nc4cc(C(F)(F)F)ccc4[nH]3)s2)c1.O=C(O)C(F)(F)F` [TCMDC-133010] was tested. Which “% Inhibition” value did it give?
A: 8.568%

Q: Which “% Inhibition” value does the source give for `Cc1ccc(CN2CCN(CC(O)COc3ccc4c(c3)CCC4)CC2)cc1` (centres unmarked) [TCMDC-141429] here?
A: -18.62%

Q: For `O=C(c1cc(C(=O)NC2CCCCC2)c(=O)n(C2CCCCC2)c1)c1cc(F)ccc1O` [TCMDC-124525], which “% Inhibition” value is on record?
A: 20.48%

Q: Which “% Inhibition” value does the source give for `S=C(NCCCCCN1CCC(c2c[nH]c3ccccc23)CC1)Nc1cc(Cl)cc(Cl)c1` [TCMDC-139171] here?
A: -46.2%

From article PMC4552634, “A New Set of Chemical Starting Points with Plasmodium falciparum Transmission-Blocking Potential for Antimalarial Drug Discovery” (PLoS ONE, 2015)
